Experimental data reported in PubChem BioAssay AID1578 (Sanford-Burnham Center for Chemical Genomics, 2009).
The whole screen tested about 290,000 compounds, of which about 3,000 (1%) were called active. What follows is part of a selection rich in actives, with near analogues and random picks from the rest. Values without a mark were called inactive. Cut-off read from the data, not from the text of the source: active = inhibition mostly above about 36% (no sharp cut-off); inactive = mostly below about 34%.

experiment: inhibition of NOD1-driven NF-kB reporter – cell-based, luminescence, uHTS, primary screen (AID 1578); conditions: NOD1-driven NF-kB luciferase reporter cells, at 4 µM, stronger effect = higher value;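 note: HEK-293T reporter cells stimulated with the NOD1 agonist gamma-tri-DAP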

SMILES | inhibition
C=CCn1c2ccccc2c2nnc(SCCN3CCCCC3)nc21 | 33.2%
O=C(c1ccc(Cl)c(S(=O)(=O)N2CCCCCC2)c1)N1CCCC1 | 0.4%
CCc1ccccc1NC(=O)c1cc(-c2ccc(OC)cc2)on1 | -2%
CC(C)Oc1cccc(NC(=O)c2cnccc2C(F)(F)F)c1 | -4.2%
C/C(=C\c1ccccc1)C(=O)Nc1cc(C)on1 | -6.1%
CCCCNS(=O)(=O)c1ccc2nc(SCC(=O)Nc3ccccc3)[nH]c2c1 | -15.3%
O=C(O)c1ccc(S(=O)(=O)c2ccc3c(c2)C(=O)N(c2ccc(O)cc2)C3=O)cc1 | -1.2%
O=C(NC1CCCc2c1cnn2-c1ccccc1F)c1ccccn1 (stereo not drawn) | 20.6%
O=C(Cn1cnc(S(=O)(=O)N2CCCCC2)c1)NCc1ccco1 | -11.7%
CC(=O)Nc1cccc(S(=O)(=O)N2CCCCCC2)c1 | -15.2%
COc1cccc(CNC(=O)Cc2ccc(Br)cc2)c1 | -16.7%
N/C(=N\OCc1ccc([N+](=O)[O-])cc1)c1ccccn1 | 88.4% (active)
COC(=O)c1ccsc1NC(=O)CCc1ccccc1 | -59.2%
CN(C)C(=O)c1cc(F)ccc1Sc1cc(Cl)ccc1Cl | -6.9%
CC(C)Oc1cccc(C(=O)C2CCCN(Cc3ccc4nonc4c3)C2)c1 (stereo not drawn) | 55.2% (active)
CCOC(=O)C(Cc1ccccc1)NC(=O)CNC(C)=O (stereo not drawn) | -11.4%
Cc1c(CCO)c(=O)[nH]n1S(=O)(=O)c1ccc(Cl)cc1Cl | -2.3%
COc1cccc(C(=O)C2CCCN(C(=O)CCC3=NNC(=O)CC3)C2)c1 (stereo not drawn) | -14.9%
COC(=O)C1CCN(C(=O)C2CCC(=O)N(CCc3cccc(F)c3)C2)CC1 (stereo not drawn) | -26.6%
COc1cc2cc(Br)cc(Br)c2nc1C | 37.7%
CCOc1ccc(S(=O)(=O)N2CCCC(C(=O)N3CCN(CC)CC3)C2)cc1Cl (stereo not drawn) | -13.6%

SMILES | inhibition
C#CCN1C(=O)C(O)(CC(=O)/C=C/c2ccco2)c2ccccc21 (stereo not drawn) | -14.4%
CN1C(=O)C(C)(C)c2cc(S(=O)(=O)NCCc3ccc(Cl)cc3)ccc21 | -14.4%
CCCCNS(=O)(=O)c1ccc2nc(SCC(=O)Nc3sccc3C#N)[nH]c2c1 | 65.5% (active)
Cn1c(O)c(C=Nc2ccc(N3CCOCC3)cc2)c(=O)n(C)c1=S | -14.6%
Cc1ccccc1SCC(=O)N/N=C/c1ccc(F)cc1 | 4.1%
Cc1nc(C(=O)NCc2ccccc2)sc1C1(C)CC(c2cccc([N+](=O)[O-])c2)=NO1 (stereo not drawn) | -0.1%
COc1ccc(OC)c2c1C(=O)c1ccccc1C2=O | -6.7%
O=S(=O)(c1ccc(F)cc1)N1CCN(CC(O)COc2ccccc2F)CC1 (stereo not drawn) | -0.6%
CCCCCCCN1C2=NCCN2c2ccccc21 | 35.9% (active)
Cc1ccc(O)c(Nc2c3ccccc3nc3ccccc23)c1 | 12.5%
Cc1cccc(NS(=O)(=O)c2cccc(C(=O)Nc3cccc(C(=O)O)c3)c2)c1 | -23.8%
Cc1c(C)n(-c2ccccc2)c2ncnc(NCCN(C)C)c12 | 1.2%
CN1CCN(Cc2nc3c(c(=O)n(C)c(=O)n3C)n2CCCc2ccccc2)CC1 | 16.4%
COc1ccc(C2(c3ccc(OC)cc3)NC(=O)N(CC(=O)N(C)C)C2=O)cc1 | -33.1%
Brc1ccccc1-n1nnc(-c2nccs2)n1 | -44.7%
COc1ccc(C(CCN(Cc2ccc(OC)c(OC)c2)C(=O)CCl)c2ccccc2)cc1 (stereo not drawn) | 82.9% (active)
Cc1ccc(NC(=O)c2cc3ccccc3oc2=O)cc1S(=O)(=O)N(C)C | 98.1% (active)
Cc1ccc(C)c(NC(=O)C2CCCN(S(=O)(=O)c3c(C)noc3/C=C/N(C)C)C2)c1 (stereo not drawn) | -11.5%
CS(=O)(=O)N(CC(=O)N1CCCCC1)C1CCCCC1 | 9.1%
O=C(NC(=S)Nc1ccc2[nH]c(=O)[nH]c2c1)c1ccccc1Cl | -31.2%
CCN(CC)c1ccc(/C=N/Nc2nc3ccccc3[nH]2)cc1 | 105% (active)

SMILES | inhibition
Cc1ccc(C(=O)Nc2cccnc2Cl)cc1Cl | -74.4%
c1ccc(-n2ncc3c(N4CCC5(CC4)OCCO5)ncnc32)cc1 | -67%
NC(=O)c1c(NC(NC(=O)c2ccco2)(C(F)(F)F)C(F)(F)F)sc2c1CCCC2 | -24.2%
Cc1cc(C)c(S(=O)(=O)NCc2cccnc2)cc1C | 9.3%
CCOC(=O)c1cnc2ccc(OCC)cc2c1NCc1ccccc1 | -5.7%
Cc1cccc2c(C(=O)O)c3c(nc12)CCCCC3 | -22.2%
Clc1ccc(C2Nc3ccccc3-n3cccc32)cc1 (stereo not drawn) | -20.2%
Cc1ccccc1Oc1nc2ccccn2c(=O)c1/C=C(\C#N)C(=O)Nc1c(C)n(C)n(-c2ccccc2)c1=O | -32.9%
COc1ccc(OC)c(/C=N\NC(=O)c2ccc(-c3ccccc3)cc2)c1 | -32%
O=S(=O)(Nc1nc(-c2ccccc2)cs1)c1cc(Cl)ccc1Cl | 40.9%
Cc1ccc2c(Cl)c(C(=O)Nc3cc(C)on3)sc2c1 | -79.3%
COc1ccc(/C=N/NC(=O)c2cccnc2)cc1O | 20%
Cc1cccc(C(=O)Nc2ccc(C(=O)Nc3ccc(O)cc3)cc2)c1 | -22.1%
CC1=NN(c2nc(-c3ccc(Cl)cc3)cs2)C(=O)C1 | 46.6%
CC(C)c1[nH]c(=O)c(C#N)c2c1COC(C)(C)C2 | -18.6%
Cc1coc2cc3oc(=O)c4c(c3cc12)CCCC4 | -30.5%
COC(=O)c1c(N)sc(C(=O)NCCc2ccccc2)c1C | 69.8% (active)
CC(=O)c1c(C)n(-c2cccc(Cl)c2)c2ccc(O)cc12 | -4.6%
O=C(CSc1nc2ccccc2s1)Nc1ccc2c(c1)OCO2 | 12.2%
Fc1cccc2sc(Nc3nnc(-c4ccccc4)o3)nc12 | 52.7%
COc1cccc(C2CC(c3cccs3)=NN2S(C)(=O)=O)c1 (stereo not drawn) | 47.7% (active)
